High-throughput results deposited in PubChem BioAssay by several laboratories.
This is a sample that favours compounds with a hit; in the whole collection about 4% have one here.
Mdm2 MdmX PPI – inhibitors of human Mdm2/MdmX interaction | inhibition, % at 8 µM | 330,000 tested, 3% active | SaOS-2 split-luciferase Mdm2/MdmX complementation, luminescence;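 active = inhibition of at least 50% at 8 µM in the primary screen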
Target sequence (O15151 whole entry, looked up): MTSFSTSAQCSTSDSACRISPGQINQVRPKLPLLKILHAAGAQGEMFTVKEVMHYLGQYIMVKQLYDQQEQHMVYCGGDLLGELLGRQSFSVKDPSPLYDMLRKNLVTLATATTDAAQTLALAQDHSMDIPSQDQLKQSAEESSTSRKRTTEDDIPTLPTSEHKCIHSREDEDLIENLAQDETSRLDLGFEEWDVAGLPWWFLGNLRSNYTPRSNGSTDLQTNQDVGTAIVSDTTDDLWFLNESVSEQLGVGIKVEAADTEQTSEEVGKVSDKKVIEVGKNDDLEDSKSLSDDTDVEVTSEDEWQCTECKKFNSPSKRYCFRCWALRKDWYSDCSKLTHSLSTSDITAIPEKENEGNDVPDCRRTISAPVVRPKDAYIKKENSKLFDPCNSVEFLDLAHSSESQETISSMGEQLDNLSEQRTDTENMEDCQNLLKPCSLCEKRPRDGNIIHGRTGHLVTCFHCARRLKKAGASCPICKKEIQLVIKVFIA
Target sequence (Q00987 whole entry, looked up): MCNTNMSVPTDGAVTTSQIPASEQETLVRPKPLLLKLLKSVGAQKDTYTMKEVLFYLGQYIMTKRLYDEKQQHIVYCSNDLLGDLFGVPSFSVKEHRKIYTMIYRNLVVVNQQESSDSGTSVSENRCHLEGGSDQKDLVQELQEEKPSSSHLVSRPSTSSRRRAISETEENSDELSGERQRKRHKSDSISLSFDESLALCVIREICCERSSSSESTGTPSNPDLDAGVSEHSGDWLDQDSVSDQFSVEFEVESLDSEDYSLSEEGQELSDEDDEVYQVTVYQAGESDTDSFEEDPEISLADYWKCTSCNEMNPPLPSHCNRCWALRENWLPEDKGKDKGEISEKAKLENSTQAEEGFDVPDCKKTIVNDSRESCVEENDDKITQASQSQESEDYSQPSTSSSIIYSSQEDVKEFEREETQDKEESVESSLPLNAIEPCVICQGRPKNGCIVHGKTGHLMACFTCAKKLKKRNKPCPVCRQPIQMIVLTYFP
Shn3 inh set2 – Schnurri-3 reporter inhibition in Clone20 osteoblasts | Clone20 osteoblast Shn3 3'UTR firefly luciferase, 24 h | AID 588674 | 360,000 tested, 0.52% active | inhibition, % at 12.5 µM;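 active = mean inhibition of at least 75% with every replicate also reaching 75%; inconclusive = mean inhibition at least 75% but some replicate below; inactive = mean inhibition below 75%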;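 also: 0% = median of neutral control wells and 100% = pilot-screen positive control compound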
Gli-Sufu block – Gli-Sufu pathway antagonism; Sufu-KO-LIGHT fibroblasts, Gli luciferase reporter luminescence; inhibition, % at 5 µM; 340,000 tested, 0.74% active; AID 588413;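 active = inhibition above about 55%, limit read from the data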;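 also: 0% = DMSO-treated cells and 100% = wells with medium but no cells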
Beta apoptosis – blocks beta cell apoptosis | INS-1E cytokine-induced death, ATP luminescence, 48 h; percent of positive-control rescue, neutral wells zero | 300,000 tested, 0.8% active | protection from apoptosis, % (no concentration beside the values) | AID 435005;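 active = Every replicate reaches about 75%, or at least half do and their mean reaches it too, limit read from the data; inconclusive = At least half of replicates reach the limit but their mean does not; inactive = Under half of replicates reach the limit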;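 also: 0% = cytokine-treated negative control wells and 100% = positive control rescue; higher means more ATP so stronger rescue from cytokine killing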
CSC inhib – blocks cancer stem cells; cancer stem cell-like cells viability, luminescence; inhibition, % at 7.5 µM; 300,000 tested, 1.1% active; AID 2717; in the data active = inhibition above about 75%; inconclusive = no clear call, values can overlap the other calls; tested in HMLE shEcad cells
PAX8 inh HTS – lowers PAX8-driven luciferase in RMG-I cells. RMG-I TPO-luciferase reporter, SteadyGlo, 24 h. inhibition, % at 12.6 µM. 360,000 tested, 1.2% active. AID 652154;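 active = mean replicate inhibition at least 60% with every replicate also reaching 60%; inconclusive = only one of the two criteria is met; inactive = mean below 60% and not all replicates reaching 60%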;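 also: luciferase light reporting Pax8 driven TPO promoter activity; plate controls were median of neutral control wells for no effect and mitoxantrone controls for full effect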
Mdm2 MdmX conf – confirmation of human Mdm2/MdmX interaction inhibitors; shares compounds with Mdm2 MdmX PPI; inhibition, % at 8 µM; Mdm2-MdmX binding, luminescent assay; 10,000 tested, 55% active; in the data active = inhibition above about 40%
Full FLuc ctr – full-length luciferase inhibition in Mdm2/MdmX counter-screen. AID 504607. inhibition, % at 8 µM. 6,200 tested, 77% active. SaOS-2 full-length luciferase counterscreen, luminescence. shares compounds with Mdm2 MdmX PPI;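 active = mean inhibition at 8 µM reaching about 37%, which flags the compound as non-specific, limit read from the data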;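 also: p53-null SaOS-2 cells with luciferase driven by a doxycycline-inducible promoter; compound on cells about two nights before reading with doxycycline added after day one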
* = called active by the depositor.

How did COCCn1c(C)cc(O)c(C(=O)Nc2cccc(Cl)c2)c1=O do in these assays?
Mdm2 MdmX PPI: 65*; Shn3 inh set2: 9; Gli-Sufu block: -9; Beta apoptosis: -9; CSC inhib: -2; PAX8 inh HTS: -2; Mdm2 MdmX conf: 52*; Full FLuc ctr: 42*

Results for CCc1nc2c(cnn2-c2ccc(Cl)cc2)c(=O)n1-c1ccc2c(c1)OCCO2 ?
Mdm2 MdmX PPI: 56*; Shn3 inh set2: 61; Gli-Sufu block: 19; Beta apoptosis: 0; CSC inhib: 57; PAX8 inh HTS: 6; Mdm2 MdmX conf: 22

What do the screens show for `C[C@@H]1CN([C@H](C)CO)C(=O)c2cc(NC(=O)CCC(F)(F)F)ccc2O[C@H]1CN(C)C(=O)Nc1ccc2c(c1)OCO2`?
PAX8 inh HTS: -9

What do the screens show for `COc1ccc([Si](C)(C)[C@@H]2[C@@H](CCO)O[C@]3(C(=O)N(Cc4ccccc4)c4ccc(N5CCCCC5=O)cc43)[C@H]2C)cc1`?
PAX8 inh HTS: 35

How did COc1ccc(-c2cc(C(=O)N/N=C/c3sccc3C)c3ccccc3n2)c(OC)c1 do in these assays?
Mdm2 MdmX PPI: 88*; Shn3 inh set2: 54; Gli-Sufu block: 4; Beta apoptosis: 11; CSC inhib: 49; Mdm2 MdmX conf: 87*; Full FLuc ctr: 31

What do the screens show for `Cc1ccc(-c2csc(/C=C3\SC(C)C(=O)N3CC(=O)Nc3ccccc3F)n2)cc1` (stereo not drawn)?
Mdm2 MdmX PPI: 47; Gli-Sufu block: -5; Beta apoptosis: -2; CSC inhib: 19; PAX8 inh HTS: -2

What do the screens show for `Cc1ccccc1/C(N)=N/OC(=O)c1ccc(F)cc1`?
Mdm2 MdmX PPI: 65*; Shn3 inh set2: -100; Gli-Sufu block: -18; CSC inhib: -12; PAX8 inh HTS: -122; Mdm2 MdmX conf: -3

How did O=C(CC(Nc1ccccc1)C(=O)O)c1ccccc1 (stereo not drawn) do in these assays?
Mdm2 MdmX PPI: -83; Shn3 inh set2: -108; Gli-Sufu block: -82; Beta apoptosis: 0; CSC inhib: -12

What do the screens show for `Cc1cccc(CS(=O)(=O)c2ncc(Cl)c(C(=O)NCc3ccc4c(c3)OCO4)n2)c1`?
Mdm2 MdmX PPI: 60*; Shn3 inh set2: 94*; Gli-Sufu block: 5; Beta apoptosis: 24; CSC inhib: -17; PAX8 inh HTS: -6; Mdm2 MdmX conf: 64*; Full FLuc ctr: 16

What do the screens show for `CCC(C)(C)c1ccc(OCCCC[n+]2ccc(C)cc2)c(C(C)(C)CC)c1`?
Mdm2 MdmX PPI: 98*; Gli-Sufu block: 84*; Beta apoptosis: 115*; CSC inhib: 106*; PAX8 inh HTS: 85*; Mdm2 MdmX conf: 97*; Full FLuc ctr: 53*

What do the screens show for `Cc1ccccc1-c1ccc([C@H]2[C@@H](CO)N3CCCCN(S(C)(=O)=O)C[C@H]23)cc1`?
PAX8 inh HTS: 16

What do the screens show for `CC(=O)N(c1ccccc1)C1CCCC1`?
Mdm2 MdmX PPI: 9; Shn3 inh set2: -25; Gli-Sufu block: 10; Beta apoptosis: -5; CSC inhib: -9; PAX8 inh HTS: 3

What do the screens show for `CC1(C)Cc2c(sc(NC(=O)COc3ccc(Cl)cc3)c2C(N)=O)C(C)(C)N1`?
Mdm2 MdmX PPI: 26; Shn3 inh set2: 11; Gli-Sufu block: 32; Beta apoptosis: -3; CSC inhib: -2; PAX8 inh HTS: -4

Results for COc1cccc(/C=C/c2ccc3cccc(O)c3n2)c1OC ?
Mdm2 MdmX PPI: 70*; Shn3 inh set2: 10; Gli-Sufu block: 30; Beta apoptosis: 51; CSC inhib: 66; PAX8 inh HTS: -15; Mdm2 MdmX conf: -95

How did O=C(C[C@@H]1CC[C@@H]2[C@H](COC[C@H](O)CN2Cc2ccccc2F)O1)NCc1ccccc1F do in these assays?
PAX8 inh HTS: -71

How did Fc1ccccc1-c1csc(-c2cccnc2)n1 do in these assays?
Mdm2 MdmX PPI: -14; Shn3 inh set2: -89; Gli-Sufu block: 31; Beta apoptosis: 5; CSC inhib: -6; PAX8 inh HTS: -103

Results for Cc1csc2nc(COC(=O)CNC(=O)c3ccc(Cl)cc3)cc(=O)n12 ?
Mdm2 MdmX PPI: -13; Shn3 inh set2: -18; Gli-Sufu block: -6; Beta apoptosis: 0; PAX8 inh HTS: 8

Results for CCCCCCCNC(=O)C1(CC2CC(c3cccc(Br)c3)=NO2)CCNCC1 (stereo not drawn) ?
Mdm2 MdmX PPI: 100*; Shn3 inh set2: 91*; Gli-Sufu block: 9; CSC inhib: 159*; PAX8 inh HTS: 80*; Mdm2 MdmX conf: 85*; Full FLuc ctr: 60*

How did CC(=O)NC1CCCc2c1cnn2-c1ccc(C(C)(C)C)cc1 (stereo not drawn) do in these assays?
Mdm2 MdmX PPI: 2; Shn3 inh set2: 10; Gli-Sufu block: 13; Beta apoptosis: 0; CSC inhib: -16; PAX8 inh HTS: 13

How did CC(=O)N[C@@H]1CC[C@@H](CCNC(=O)Nc2ccc(C(F)(F)F)cc2)O[C@H]1CO do in these assays?
PAX8 inh HTS: 3

How did CN1CCN(C(=O)C[C@@H]2CC[C@H]3[C@@H](COc4ccc(NC(=O)C5CCCCC5)cc4C(=O)N3C)O2)CC1 do in these assays?
PAX8 inh HTS: -11

Results for COc1ccc(NS(=O)(=O)c2ccc(-c3coc(C)n3)cc2)cc1 ?
Mdm2 MdmX PPI: 19; Shn3 inh set2: 19; Gli-Sufu block: 9; Beta apoptosis: 5; CSC inhib: 9; PAX8 inh HTS: -9

What do the screens show for `CCOC(=O)[C@H]1[C@H]2COc3ccc(Cl)cc3[C@@H]2N2C(=O)c3ccc(Cl)cc3NC(=O)[C@@]12C`?
Mdm2 MdmX PPI: 53*; Shn3 inh set2: 0; Gli-Sufu block: 10; Beta apoptosis: 3; CSC inhib: 36; PAX8 inh HTS: 34; Mdm2 MdmX conf: 25

How did Cc1ccccc1C(=O)Nc1sc(C)c(C)c1C(=O)c1ccccc1 do in these assays?
Mdm2 MdmX PPI: 19; Shn3 inh set2: -3; Gli-Sufu block: 4; Beta apoptosis: 10; CSC inhib: 20

Results for Cc1ccc(S(=O)(=O)N(C(=O)c2ccncc2)c2ccc3oc4c(c3c2)CCCC4)cc1[N+](=O)[O-] ?
Mdm2 MdmX PPI: 20; Shn3 inh set2: -5; Gli-Sufu block: 11; Beta apoptosis: 1; PAX8 inh HTS: 11

How did CCc1cc(-c2[nH]ncc2-c2ccc3c(c2)OCO3)c(O)cc1O do in these assays?
Mdm2 MdmX PPI: 78*; Shn3 inh set2: 35; Gli-Sufu block: -2; Beta apoptosis: -10; CSC inhib: 56; Mdm2 MdmX conf: 73*; Full FLuc ctr: 38*

What do the screens show for `COc1ccc(-c2cc(C(=O)Nc3cc(Br)ccc3O)no2)cc1`?
Mdm2 MdmX PPI: 83*; Shn3 inh set2: -57; Gli-Sufu block: -7; Beta apoptosis: -12; CSC inhib: 2; PAX8 inh HTS: -29; Mdm2 MdmX conf: 32; Full FLuc ctr: 101*

What do the screens show for `O=C(Nc1ccc(C(F)(F)F)cc1)N1[C@@H]2CNC[C@H]1C2c1ccc(-c2ccc(F)cc2)cc1` (stereo partly drawn)?
PAX8 inh HTS: -5
